molecular target: CIAPIN1; assay: pooled miR-30 sensor sort-seq; sequence = guide strand; conditions: shRNA
Note: reference of the scale not given here.

Sequence	sensor-assay potency score (higher = more potent)
TTAACATAAATGACAACAGGAC	-0.72
TTGTTATCTACAGCTGTCTCTA	-0.353
TAAGCTGCCTAGAAGAACCCAC	0.616
TGGTCTTTTGATACACAGCAGC	-1.52
TAACGCTTGAAGCTTATCCACC	-1.25
TGGAGTAAACTAACAACTCTGA	-0.493
TCTCAGAGTGAACAAATCCAGA	-1.26
TTAGATGCTGTCTTCACTTTGC	-0.0905
TTGTGAGCCACTTGACTCGTGT	-0.0962
TTGACTTCTCTTTTTCCAGTTC	-0.361
TTCTTCAGGACACACTCCCTTC	-0.89
TGTGATCTGAACAAACAGCAGG	-0.776

molecular target: CIR1; assay: as above; conditions: shRNA

Sequence	sensor-assay potency score (higher = more potent)
TCTCTTCTTAGACTTGTCCTTC	-0.0367
TTGTTCTTTAAGATATTGCTGC	-0.164
TTCTCTTCTTAGACTTGTCCTT	-0.317
TTTTCTTCTCCAGTCGATCTAA	-0.412
TTCTTCATGAAGCTTTCTCTTC	-0.59
TAGACTTGTCCTTCTCTTCAGA	-0.159
TATCATATGATATTTTCTGTTC	-0.717
TTTGTGTTTACTTCTGCTCTTC	0.203
TTTCGTTTCAGTGCAAACCCAC	-0.179
TTTATTGTTACTCTCACTCTCA	0.426
TTCTTTAAGATATTGCTGCATC	-0.396
TACTGCTTTCTGAAGTCTCAGT	-0.586

molecular target: CIRBP; assay: as above; conditions: shRNA

Sequence	sensor-assay potency score (higher = more potent)
TACTTTGAGAAGACCTGCTCCA	0.53
TAGTAGTCTCTGGAGCCTCCGT	-1.12
TAACTGTCTCTGTAGGACCCGC	-0.935
TATAGTAGTCTCTGGAGCCTCC	-0.259
TCCGTACTTTGAGAAGACCTGC	-0.634
TGAGAAGACCTGCTCCAGCGAC	-1.23
TCGTCAATGTTCTCAAAGGTGA	-0.799
TTTCACAACCACCACTTCAGAG	-0.729
TAACTGTCGTAACTGTCTCTGT	0.0429
TCAGAGATCTGTCCGTACTTTG	-1.1
ACTGTCGTAACTGTCTCTGTAG	-0.226
TTGCCTGCCTGGTCTACTCGGA	-0.263
AACTGTCGTAACTGTCTCTGTA	0.0143
TTAGCGTCGTCAATGTTCTCAA	-0.0271
TCTTTCACAACCACCACTTCAG	-0.118
TGTCGTAACTGTCTCTGTAGGA	0.291
